Screening results deposited in PubChem by several laboratories.
Most compounds without a hit are left out; they make up all but 0.82% or so of the library.
E coli Lon inh = inhibitors of E. coli Lon protease; 360,000 tested, 0.42% active; purified E. coli Lon protease, fluorescence polarization; inhibition, % at 7.94 µM; AID 602123; P0A9M0; in the data active = inhibition above about 13%, passing the limit was not always enough
RTF Ca sens inh = cardiac RTF calcium desensitization; P19429+P45379; IANBD-labeled cardiac RTF, Ca2+ fluorescence; inhibition, % at 7.15 µM; 340,000 tested, 0.12% active;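 active = inhibition above the mean inhibition of all tested compounds plus 3 SD, cut at about 17% in these data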;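 also: assay run at fixed EC70 calcium of 1.6 mM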
RTF Ca sens act = cardiac RTF calcium sensitization. 340,000 tested, 0.24% active. activation, % at 7.2 µM. IANBD-labeled TnC RTF fluorescence at EC20 calcium; 0% EC20 calcium, 100% full calcium. P19429+P45379. AID 493008;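 active = activation above the mean over all tested compounds plus 3 SD, cut at about 30% in these data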;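 also: rise in fluorescence read as greater calcium sensitivity of cardiac thin filaments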
LANA DNA inh = inhibitors of KSHV LANA C-terminal domain DNA binding. MBP-C-LANA/FAM-LBS DNA binding, fluorescence polarization. inhibition, % at 9 µM. 340,000 tested, 0.078% active. AID 504423;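 active = highest replicate inhibition at or above 60% at 9 µM, even if other replicates fall short; inactive = all replicates below 60% inhibition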
Keap1 Nrf2 FP = Keap1-Nrf2 (human) interaction inhibition | Q14145 | Keap1 Kelch-Nrf2 peptide fluorescence polarization, 1536-well | inhibition, % at 9.4 µM | 340,000 tested, 0.15% active; in the data active = inhibition above about 12%;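 also: human Keap1 Kelch domain with fluorescein labeled Nrf2 9mer peptide probe; higher means more block of Keap1 binding to Nrf2 peptide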
Target sequence (Q14145 whole entry, looked up, the tested form may be a part): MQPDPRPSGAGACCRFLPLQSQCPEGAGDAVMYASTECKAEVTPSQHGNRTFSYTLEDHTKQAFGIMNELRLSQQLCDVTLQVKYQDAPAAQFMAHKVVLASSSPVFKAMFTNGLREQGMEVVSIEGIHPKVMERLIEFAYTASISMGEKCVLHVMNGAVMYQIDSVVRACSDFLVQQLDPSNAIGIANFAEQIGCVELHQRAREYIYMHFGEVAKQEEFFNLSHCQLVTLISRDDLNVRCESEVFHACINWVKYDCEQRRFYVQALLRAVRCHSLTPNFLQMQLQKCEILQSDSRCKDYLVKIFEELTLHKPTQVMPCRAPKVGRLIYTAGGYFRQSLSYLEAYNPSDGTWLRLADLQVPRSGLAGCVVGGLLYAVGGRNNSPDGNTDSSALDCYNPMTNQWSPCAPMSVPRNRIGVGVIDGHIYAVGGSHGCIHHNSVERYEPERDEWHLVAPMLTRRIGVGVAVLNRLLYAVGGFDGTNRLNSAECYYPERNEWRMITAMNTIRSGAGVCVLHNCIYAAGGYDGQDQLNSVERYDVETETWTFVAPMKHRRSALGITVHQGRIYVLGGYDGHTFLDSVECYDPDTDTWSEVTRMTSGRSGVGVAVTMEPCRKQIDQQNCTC
Keap1 Kelch bind = Keap1 (human) Kelch domain binding; shares compounds with Keap1 Nrf2 FP; Keap1 Kelch thermal shift, delta Tm; stronger effect = higher value; max delta Tm, degrees C; 400 tested, 8% active; AID 651823; in the data active = max delta Tm above about 0.48 degrees C
Sypro dye melt = counter-screen for Keap1 thermal shift hits: dye-only artifacts | delta Tm, degrees C (concentration not given with the values) | AID 651858 | Sypro Orange dye-only thermal melt, no protein, delta Tm; top dose 26 µM | shares compounds with Keap1 Nrf2 FP | 140 tested, under 10 active;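 active = at highest dose tested, delta Tm positive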
Of the large screens only hits and unclear results are named; the others gave an inactive call (follow-up assays come after a bar, where shown).

CC(=O)Nc1nc2n(n1)C(c1ccc(F)cc1)C=C(c1ccccc1)N2 (stereo unspecified)	none
O=C(Cc1ccccc1Cl)NCCCn1ccnc1	none
NC(=O)CC(NC(=O)Cc1cccc2ccccc12)c1ccc(NCc2ccccc2)c([N+](=O)[O-])c1 (stereo unspecified)	Keap1 Nrf2 FP 22.1 | Keap1 Kelch bind inactive
COc1ccc(OC)c(C2C3CN(C(C)C)CC=C3C(C#N)=C(N)C2(C#N)C#N)c1 (stereo unspecified)	none
CC(=O)Nc1ccc(NS(=O)(=O)c2ccc3c(c2)oc(=O)n3C)cc1	Keap1 Nrf2 FP 19.1 | Keap1 Kelch bind inactive
C/C(=N/Nc1ccccc1C(=O)O)c1cccs1	Keap1 Nrf2 FP 73.5 (no result: LANA DNA inh) | Keap1 Kelch bind inactive | Sypro dye melt inactive
c1ccc(-c2cnnc(N3CCOCC3)n2)cc1	none
CCC(CCC(=O)Nc1cccc([N+](=O)[O-])c1)C(=O)O (stereo unspecified)	none
COc1ccc2nc3ccccc3nc2c1NC(=O)c1ccccc1Cl	Keap1 Nrf2 FP 15.6 | Keap1 Kelch bind inactive
CCOC(=O)C(Cc1ccnc2ccccc12)=NO	none
COc1ccc(C(C)(C)C)cc1NC(=O)COC(=O)C1=NNC(=O)CC1	none
CC1=C(C#N)c2nc(N)c(C#N)c(C)c2/C1=C\c1ccc(-c2ccccc2C(=O)O)o1	Keap1 Nrf2 FP 92.0 | Keap1 Kelch bind 2.26
CC1=C(C(=O)OC2CCCCCC2)C(c2ccc(C)o2)C2=C(CCCC2=O)N1 (stereo unspecified)	none
Cc1cc(NC(=O)CSc2nnc(-c3ccncc3)n2C)n(-c2ccccc2)n1	Keap1 Nrf2 FP 14.6 | Keap1 Kelch bind inactive | Sypro dye melt inactive
NC(=O)c1cc2ccc(O)cc2oc1=NCc1ccccc1	RTF Ca sens act 60.2, Keap1 Nrf2 FP 16.1 | Keap1 Kelch bind inactive | Sypro dye melt inactive
Cc1ccc(NC(=S)NCc2ccc(F)cc2)c(C)c1	Keap1 Nrf2 FP 22.5 | Keap1 Kelch bind inactive | Sypro dye melt inactive
CN(C(=O)COC(=O)c1ccccc1OCc1ccc(F)cc1)C1CCS(=O)(=O)C1 (stereo unspecified)	none
O=c1cc(-c2ccccc2)oc2cc(O)ccc12	none
CC(C)Cn1c(N)c(C(=O)CSc2nnc(-c3ccco3)n2C)c(=O)n(C)c1=O	Keap1 Nrf2 FP 68.4 (no result: LANA DNA inh) | Keap1 Kelch bind inactive
CCN(CC)c1ccc2nc3ccccc3[n+](CC)c2c1	none
CC(C)(C)c1ccccc1NC(=O)NC1CCN(Cc2c(F)cccc2Cl)CC1	Keap1 Nrf2 FP 20.9 (no result: RTF Ca sens inh, RTF Ca sens act) | Keap1 Kelch bind inactive
COc1cc2c3nnc(-c4ccc(F)cc4)c-3cn(Cc3ccccc3F)c2cc1OC	Keap1 Nrf2 FP 17.4 | Keap1 Kelch bind inactive
N/C(=N/OC(=O)c1ccc(Cl)cc1)c1ncc([N+](=O)[O-])s1	Keap1 Nrf2 FP 22.3 (no result: RTF Ca sens inh, RTF Ca sens act) | Keap1 Kelch bind inactive | Sypro dye melt inactive
Cc1ccc(NC(=O)/C(C#N)=C(\N)C(Cl)(Cl)Cl)nc1	Keap1 Nrf2 FP 37.5 | Keap1 Kelch bind inactive
Cc1ccccc1-c1nc(CN(C)C(C)c2ccon2)c(C)o1 (stereo unspecified)	none
C=CCn1c(Sc2ncc([N+](=O)[O-])s2)n[nH]c1=O	Keap1 Nrf2 FP 18.7 | Keap1 Kelch bind inactive | Sypro dye melt inactive
CC1=CC(=C2N=C(c3ccccc3)OC2=O)C=C(C)O1	E coli Lon inh 39.0, Keap1 Nrf2 FP 17.0 | Keap1 Kelch bind inactive
CCc1nn(C(C)C(=O)NCc2cccc(Cl)c2)c(=O)c2cc3occc3n12 (stereo unspecified)	none
O=C(NCc1ccccc1Cl)c1cc(=O)[nH]c2ccccc12	none
Cc1ccc(C(=O)NNC(=O)c2n[nH]c(=O)c3ccccc23)cc1C	Keap1 Nrf2 FP 32.6 | Keap1 Kelch bind inactive
C=CCOc1ccc(C=NNc2ccc(S(=O)(=O)Nc3ccccc3C(=O)O)cc2[N+](=O)[O-])cc1OC	Keap1 Nrf2 FP 12.8 | Keap1 Kelch bind 0.91
CNS(=O)(=O)c1ccc2c3c(cccc13)C(=O)N2C	Keap1 Nrf2 FP 32.1 | Keap1 Kelch bind inactive
O=C(CSc1nc2ccccc2c(=O)n1CCCN1CCOCC1)Nc1ccccc1OC(F)F	Keap1 Nrf2 FP 18.7 | Keap1 Kelch bind inactive | Sypro dye melt inactive
FC(F)(F)c1ccc(-n2cnc3ccccc32)nc1	none
COc1ccc(/C=C(\C#N)C(=O)N2COCC2(C)C)cc1	none
Cc1cc(NC(=O)CON=C(N)CC(=O)Nc2ccccc2Cl)ccc1Br	none
CN1/C(=C\C=C(C#N)C#N)C(C)(C)c2ccccc21	Keap1 Nrf2 FP 44.8 | Keap1 Kelch bind inactive
Fc1ccc(C2=CC(c3ccc(Br)o3)n3ncnc3N2)cc1 (stereo unspecified)	E coli Lon inh 136.7, RTF Ca sens act 172.0, LANA DNA inh 63.6, Keap1 Nrf2 FP 36.4 | Keap1 Kelch bind inactive
COc1ccc2c(c1)c1nc3ccccc3nc1n2CC(=O)OC(C)C	Keap1 Nrf2 FP 24.3 | Keap1 Kelch bind inactive | Sypro dye melt inactive
CC(OC(=O)c1cccc(O)c1)C(=O)N(C)Cc1ccccc1 (stereo unspecified)	none
Cc1ccccc1-c1cc(=O)c2c(O)cccc2o1	none
CCCCNC(=S)Nc1ccc(OC)nc1	Keap1 Nrf2 FP 12.1 | Keap1 Kelch bind inactive
O=C(CSC1=NNC(c2ccccn2)S1)Nc1cccc(Cl)c1 (stereo unspecified)	Keap1 Nrf2 FP 18.9 (no result: RTF Ca sens inh, RTF Ca sens act) | Keap1 Kelch bind inactive
CCOC(=O)CNC(=O)CSc1nccn1Cc1ccco1	none
COc1ccccc1Cc1c(-c2ccc(F)cc2)nc2ccc(Cl)cn12	none (no result: RTF Ca sens inh, RTF Ca sens act, LANA DNA inh, Keap1 Nrf2 FP)
O=C(/C=C/c1ccccc1Cl)NCCCn1ccnc1	Keap1 Nrf2 FP 37.9 | Keap1 Kelch bind inactive
COc1ccccc1NS(=O)(=O)c1ccc(C(=O)Nc2ncccc2O)cc1	none
N#CC1=C(N)OC2=C(C(=O)CCC2)C1c1ccccc1 (stereo unspecified)	none
COc1cc(/C=C/C(=O)OCC(=O)c2ccc3c(c2)NC(=O)CO3)ccc1OC(F)F	Keap1 Nrf2 FP 21.1 | Keap1 Kelch bind inactive | Sypro dye melt inactive
N#C/C(=C\c1ccc(N2CCOCC2)c([N+](=O)[O-])c1)c1nc2ccccc2[nH]1	none
COc1ccc(OC)c(/C=C2\Oc3cc(OCC(=O)N4CCC[C@H]4C(=O)O)ccc3C2=O)c1	none
COc1ccc(OC)c(C(=O)c2coc3ccc(O)c(CN(C)C)c23)c1	Keap1 Nrf2 FP 18.6 | Keap1 Kelch bind inactive
O=C1NC[C@@H](CCCCN2C[C@H](Cc3ccc(O)cc3)N(Cc3ccccc3)C(=O)C2=O)N(CCC2CCCCC2)C1=O	none (no result: RTF Ca sens inh, RTF Ca sens act, LANA DNA inh, Keap1 Nrf2 FP)
COc1cc(CO)ccc1Oc1nc2ccccc2n2cnnc12	Keap1 Nrf2 FP 30.8 | Keap1 Kelch bind inactive
COC(=O)c1cc(C)nc2c1c(C)nn2-c1ccccc1	Keap1 Nrf2 FP 43.7 | Keap1 Kelch bind inactive | Sypro dye melt inactive
O=C(NCc1ccc(Cl)cc1)C1CCN(S(=O)(=O)c2cccnc2)CC1	none
O=C1C(Cl)=C(NS(=O)(=O)c2ccc([N+](=O)[O-])cc2)C(=O)c2ccccc21	Keap1 Nrf2 FP 19.6 | Keap1 Kelch bind 0.76
